TGFb SMAD3 inh = blocks TGF-b signaling; Potency, µM (series often up to 46.1 µM), for inactives: at the highest dose activity, negative = inhibition, most hits filed as inhibitors; HepG2 CAGA-GFP TGF-b/SMAD3 reporter, GFP fluorescence, 18 h; TGF-beta stimulated, 500 pg/mL final; AID 588855; 410,000 compounds, 1.2% hits; further: potency means the concentration at half of the fitted maximal effect; on the % scale 0 is the no-effect control and ±100 the full control effect; nearly all actives have a fitted effect of over 65% in size
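Smad-responsive CAGA-GFP expression was quantified in HEPG2 cells exposed to compounds and 500 pg/mL final TGF-beta for 18 h at 37 degrees C; unstimulated wells defined full inhibition.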
DT40 TDP1 no CPT = qHTS for Inhibitors of human tyrosyl-DNA phosphodiesterase 1 (TDP1): qHTS in cells in absence of CPT. DT40 Tdp1-/- hTDP1 cells, no CPT, ATP luminescence, 48 h. Potency, µM (series often up to 46.2 µM), for inactives: at the top dose activity change, negative = growth inhibition, hits mostly inhibitors. 420,000 compounds, 15% hits; further: potency means the concentration at half of the fitted maximal effect; on the % scale 0 is the no-effect control and ±100 the full control effect; nearly all actives have a fitted effect of over 55% in size
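No-CPT arm: Tdp1-/-;hTDP1 DT40 cells (400/well) plus compounds, incubated ≥48 hr at 37 °C. Readout CellTiter-Glo luminescence.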
TDP1 block = TDP1 (human) enzyme inhibition; Potency, µM (highest dose often 130 µM), inactives show at the top dose activity change, negative = inhibition, usual class: inhibitors; 350,000 compounds, 0.28% hits; Q9NUW8; recombinant TDP1, AlphaScreen DNA substrate cleavage; further: potency means the concentration at half of the fitted maximal effect; on the % scale 0 is the no-effect control and ±100 the full control effect; nearly all actives have a fitted effect of over 40% in size
Target sequence (Q9NUW8 whole entry, looked up): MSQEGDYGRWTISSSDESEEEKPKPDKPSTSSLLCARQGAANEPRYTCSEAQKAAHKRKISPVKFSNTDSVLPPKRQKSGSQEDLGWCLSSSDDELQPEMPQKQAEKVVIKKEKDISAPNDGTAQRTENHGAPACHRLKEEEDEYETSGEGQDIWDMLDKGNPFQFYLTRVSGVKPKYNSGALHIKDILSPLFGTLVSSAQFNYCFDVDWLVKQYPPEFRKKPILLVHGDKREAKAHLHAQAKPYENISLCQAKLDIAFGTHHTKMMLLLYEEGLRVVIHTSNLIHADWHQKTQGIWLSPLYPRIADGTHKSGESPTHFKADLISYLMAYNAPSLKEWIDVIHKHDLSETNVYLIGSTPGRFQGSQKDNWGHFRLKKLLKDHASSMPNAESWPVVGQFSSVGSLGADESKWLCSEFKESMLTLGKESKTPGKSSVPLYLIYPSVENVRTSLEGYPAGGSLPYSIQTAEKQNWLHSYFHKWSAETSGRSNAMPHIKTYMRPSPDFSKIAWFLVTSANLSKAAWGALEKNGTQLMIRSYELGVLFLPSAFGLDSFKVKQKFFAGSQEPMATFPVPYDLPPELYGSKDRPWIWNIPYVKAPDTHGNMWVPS
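Recombinant E. coli-expressed Tdp1 (1 nM) preincubated with compound 15 min at RT, then 5'-biotin/3'-phosphotyrosine-FITC DNA substrate (15 nM) added for 5 min. AlphaScreen beads (10 ug/ml) added, 10 min RT; tyrosine-FITC cleavage read as signal loss.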
HepG2 viability = counter-screen for TGF-b inhibitors: cytotoxicity in HepG2 cells; 410,000 compounds, 0.76% hits; HepG2 CAGA-GFP viability, ATP luminescence, 18 h; Potency, µM (doses to about 46.1 µM), for the others: at the highest dose activity change, negative = cytotoxicity, actives largely listed as cytotoxic; further: potency means the concentration at half of the fitted maximal effect
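CellTiter-Glo luminescence gave cytotoxicity after 18 hours at 37 degrees C. The cells were HepG2 CAGA-GFP in 1% FBS DMEM, stimulated with 500 pg/mL TGF-beta after compound addition. %Activity was normalised to no-cell wells (complete cell-killing) and DMSO (no toxicity), and curves were fitted and classified.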
TDP1 cell CPT = DT40-hTDP1 cell growth loss with CPT | chicken DT40 Tdp1-/-;hTDP1 cells + 20 nM CPT, ATP luminescence, 48 h | Potency, µM (doses to about 46.2 µM), without a hit: at the highest dose activity change, negative = growth inhibition, hits mostly inhibitors | 420,000 compounds, 12% hits | AID 686979; further: potency means the concentration at half of the fitted maximal effect; on the % scale 0 is the no-effect control and ±100 the full control effect; nearly all actives have a fitted effect of over 55% in size
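Cell growth measured by CellTiter-Glo luminescence after a minimum 48 h, 37 C compound exposure with 20 nM CPT in Tdp1-knockout DT40 cells stably expressing hTDP1, seeded 400/well; qHTS titration format.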
IL-1B inflam inh = inhibitors of inflammasome signaling (IL-1 beta secretion); 360,000 compounds, 4.7% hits; activity change, % at 57.5 µM; THP-1 LPS/ATP IL-1B secretion, AlphaLISA, 16 h; stronger effect = lower value; in the data active means activity change below about -50%; inconclusive means mostly about -30% to -49%; further: on the % scale 0 is the no-effect control and ±100 the full control effect
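Secreted IL-1B measured by AlphaLISA bead assay after 16 h compound exposure of THP-1 cells; compounds (final up to 57.5 uM) added 1 h before LPS (250 ng/mL) and ATP (1.25 mM) stimulation; lower signal means less secretion.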
Starred values were filed as active, the others as inactive; ? = inconclusive; / = no result shown; [ ] = another dose, or the depositor's remark. Shown are actives, neighbours in structure and some others; about 19% of the full set was active somewhere. Unless noted, the call rests on the fitted dose curve; in most records, active means well fitted curve in the direction sought with a large enough effect; inconclusive means small, poorly fitted or top-dose-only effect, or another doubt; inactive means no such curve, though single readings can be large; an effect the other way counts as inactive or inconclusive.

SMILES	TGFb SMAD3 inh	DT40 TDP1 no CPT	TDP1 block	HepG2 viability	TDP1 cell CPT	IL-1B inflam inh
COc1cccc(-c2nc(S(=O)(=O)c3ccccc3)c(N3CCCCC3)o2)c1	-0.2%	16.4µM*	/	-30.7%	?	/
CCOc1ccc2nc(N(CCN(C)C)C(=O)/C=C/c3cccs3)sc2c1	1.9%	23.1µM*	5.8%	-36.3%	?	-71.3*
CCSC1(SCC)N=C(N)C2(C#N)C(c3ccc(OC)c(OC)c3OC)C12C#N (configuration not stated)	?	8.2µM*	0.0%	-106.6%	6.51µM*	-115.2*
COc1cccc(/C=C/C(=O)N(C)CC(=O)Nc2ccc(Cl)c(C(F)(F)F)c2)c1	-7.1%	?	/	-29.7%	?	-13.6
Cc1ccc(S(=O)(=O)Nc2ccc(C(=O)N3CCOCC3)cc2)cc1	3.2%	-25.3%	/	0.9%	0.3%	19.5
O=C(N/N=C/c1cc2c3c(c1O)CCCN3CCC2)c1ccccc1O	?	4.61µM*	13.3%	-60.2%	3.66µM*	220.6
Cc1ccc(Cn2c(CN3CCC(C(=O)NCc4ccccc4C)CC3)cc3ccccc32)cc1	4.2%	16.4µM*	-2.5%	-14.8%	20.6µM*	/
COc1ccc(N2CCN(C(c3ccc(C)cc3)c3nnnn3C(C)(C)C)CC2)cc1 (configuration not stated)	-3.7%	14.1µM*	/	-29.6%	?	/
Cc1nn2c(NCCCn3ccnc3)cc(C(C)C)nc2c1-c1ccccc1	14.0%	?	9.6%	-37.2%	?	/
COc1ccc(C(=O)Nc2ccccc2C(=O)N/N=C/c2ccncc2)cc1OC	12.6%	16.4µM*	5.0%	12.6µM*	16.4µM*	-20.4
CC(=O)Nc1ccc(NC(=O)c2cccc(C(=O)OC(C)C)n2)cc1	-18.9%	?	0.5%	-2.7%	-7.3%	-23.7
CN(C)c1ccc(/C=C/c2ccnc3c(O)ccc(O)c23)cc1	-5.3%	-11.6%	/	-9.5%	-17.7%	/
Cc1ccc2[nH]c(=O)c(CN(CC3CCCO3)C(=O)c3cccs3)cc2c1 (configuration not stated)	7.8%	-11.4%	0.0%	7.2%	-2.1%	-8.1
O=CNc1c(Br)cc2c(c1Br)Cc1cc(Br)ccc1-2	-15.6%	-9.9%	/	0.7%	-16.7%	9.7
CCOc1cc(C(=O)NCCc2sc(-c3ccc(F)cc3)nc2C)cc(OCC)c1OCC	-6.4%	?	5.3%	15.5%	?	/
NC(=S)N/N=C/c1cn(-c2ccccc2)nc1-c1cccnc1	?	2.91µM*	5.1%	-47.3%	11.6µM*	-19.2
COC(=O)C/C=C\[C@@H](C)[C@@H](/C=N\OC[C@@H](O)COCc1ccco1)OC	/	/	5.8%[21 µM]	/	/	/
CC1CCn2c(nc3cc(C(=O)NCc4ccc(OC(C)C)cc4)ccc32)C1 (configuration not stated)	?	23.1µM*	0.0%	-15.1%	?	/
COc1ccc([N+](=O)[O-])c(C=CC(=O)c2ccccn2)c1	?	2.31µM*	/	-123.8%	5.17µM*	-104.9*
CC1CCCCN1S(=O)(=O)c1ccc(C(=O)N(CCCN(C)C)c2nc3ccc(Br)cc3s2)cc1 (configuration not stated)	?	?	11.3%	-95.9%	20.6µM*	-105.0*
Clc1cccc(Cc2c(-c3ccco3)nc3ccc(Br)cn23)c1	12.6µM*	23.1µM*	/	-115.0%	?	-14.0
CC(C)CNc1nc(NC(C)(C)C)nc(Oc2ccc(=O)n(-c3ccccc3)n2)n1	?	?	0.0%	-25.9%	?	/

From PubChem BioAssay
